Laboratory results as given in PubChem BioAssay (EPA / NIEHS).
Inconclusive results are not listed. Activity calls are given as the source filed them. Rule for the calls, unless noted: active = hit-call score of the fitted dose curve at least 0.9, where 1 is the maximum; inconclusive = response in the unintended direction; inactive = score below 0.9.

Assays:
[1] = biological target: CCAAT/enhancer-binding protein beta (Homo sapiens) (UniProt P17676); experiment: ATG_C_EBP_CIS: Attagene CIS-FACTORIAL HepG2 Assay for human CCAAT/Enhancer Binding Protein (C/EBP) beta (AID 2282927; active = hit-call score of the fitted dose curve at least 0.9, where 1 is the maximum; inactive = score below 0.9); settings: HepG2 Attagene cis-factorial transcription factor reporter; actives raise or lower the signal
Chain of CCAAT/enhancer-binding protein beta (Homo sapiens) (P17676 whole entry, looked up, the tested form may be a part): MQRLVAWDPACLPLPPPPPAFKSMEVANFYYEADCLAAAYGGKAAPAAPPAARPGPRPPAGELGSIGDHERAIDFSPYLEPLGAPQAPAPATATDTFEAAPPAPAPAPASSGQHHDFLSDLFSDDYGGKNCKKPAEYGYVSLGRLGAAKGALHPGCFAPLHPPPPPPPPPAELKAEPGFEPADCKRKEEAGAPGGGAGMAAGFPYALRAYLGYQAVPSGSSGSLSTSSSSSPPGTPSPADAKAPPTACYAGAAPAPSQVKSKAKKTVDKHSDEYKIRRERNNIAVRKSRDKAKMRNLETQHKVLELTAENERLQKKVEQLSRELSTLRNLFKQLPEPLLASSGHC
Method in brief: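 Chemical-treated HepG2 cells (24 h) bearing cis-regulated reporter constructs were processed for total RNA, then reverse transcription, PCR amplification, fluorescent primer extension and fragment analysis; gain- and loss-of-signal were fitted against DMSO.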

[2] = ATG_CMV_CIS: Attagene CIS-FACTORIAL HepG2 Assay for human CMV (Internal Marker) (AID 2282928; active = hit-call score of the fitted dose curve at least 0.9, where 1 is the maximum; inactive = score below 0.9;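 note: endpoint acts as a background internal control marker rather than a target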); settings: HepG2 CMV promoter reporter, transcription factor profiling; actives raise or lower the signal
Method in brief: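 24 h chemical treatment, HepG2 with transient multi-reporter transfection; RNA → oligo(dT) RT → PCR → 6-FAM extension → HpaI digest → CE fluorescence. Bidirectional fit, DMSO negative control.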

[3] = ATG_DR4_LXR_CIS: Attagene CIS-FACTORIAL HepG2 Assay for human Liver X Receptor (LXR), DR4 submotif (AID 2282929; active = hit-call score of the fitted dose curve at least 0.9, where 1 is the maximum; inactive = score below 0.9); settings: HepG2 Attagene DR4 cis-reporter, mRNA transcription; actives raise or lower the signal
Method in brief: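 HepG2 cells were transiently transfected with multiple cis-regulated reporter units and dosed for 24 hours. The DR4 reporter mRNA was quantified by RT-PCR, 6-FAM labelling and capillary electrophoresis. Bidirectional fits used DMSO as baseline.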

[4] = ATG_AP_2_CIS: Attagene CIS-FACTORIAL HepG2 Assay for human Activator Protein 2 (AP-2) (AID 2282932; active = hit-call score of the fitted dose curve at least 0.9, where 1 is the maximum; inactive = score below 0.9); settings: HepG2 AP-2 cis-reporter, Attagene transcription factor profiling; actives raise or lower the signal
Method in brief: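 Cells (HepG2) transfected with promoter-driven reporter constructs, treated 24 h. Total RNA reverse-transcribed, reporter cDNA PCR-amplified, FAM-labelled by primer extension, digested, resolved by capillary electrophoresis. Activity fitted both directions versus DMSO.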

[5] = ATG_BRE_CIS: Attagene CIS-FACTORIAL HepG2 Assay for human Bone Morphogenetic Protein (BMP) Response Element (BRE) (AID 2282933; active = hit-call score of the fitted dose curve at least 0.9, where 1 is the maximum; inactive = score below 0.9); settings: HepG2 BMP response element reporter, Attagene transcription factor profiling; actives raise or lower the signal
Method in brief: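 HepG2 cells transiently transfected with multiplexed cis-element reporter units were dosed with chemical for 24 h. Reporter mRNA was measured by RT-PCR with fluorescent labelling, HpaI digestion and capillary electrophoresis; bidirectional fitting relative to DMSO.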

[6] = biological target: Transcription factor E2F1 (Homo sapiens) (UniProt Q01094); experiment: ATG_E2F_CIS: Attagene CIS-FACTORIAL HepG2 Assay for human E2F Transcription Factor 1 (AID 2282935; active = hit-call score of the fitted dose curve at least 0.9, where 1 is the maximum; inactive = score below 0.9); settings: HepG2 Attagene cis-reporter, E2F reporter RNA transcripts; actives raise or lower the signal
Chain of Transcription factor E2F1 (Homo sapiens) (Q01094 whole entry, looked up): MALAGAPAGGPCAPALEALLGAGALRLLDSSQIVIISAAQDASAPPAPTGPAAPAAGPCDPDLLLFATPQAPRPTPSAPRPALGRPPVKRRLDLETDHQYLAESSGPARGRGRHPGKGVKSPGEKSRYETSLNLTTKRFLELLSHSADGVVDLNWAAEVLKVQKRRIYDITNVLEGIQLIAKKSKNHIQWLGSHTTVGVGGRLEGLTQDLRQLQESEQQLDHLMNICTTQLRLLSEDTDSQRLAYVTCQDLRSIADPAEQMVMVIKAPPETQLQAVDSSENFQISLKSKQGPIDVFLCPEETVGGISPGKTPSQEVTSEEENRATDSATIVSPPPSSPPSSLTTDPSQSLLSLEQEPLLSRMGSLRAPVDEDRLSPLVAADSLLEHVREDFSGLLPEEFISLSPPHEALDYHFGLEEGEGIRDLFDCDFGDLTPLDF
Method in brief: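 First, HepG2 cells were transfected with reporter transcription units. Next, they were dosed for 24 h. Then RNA was isolated, converted to cDNA, PCR-amplified, FAM-labeled, HpaI-digested and analyzed by capillary electrophoresis.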

[7] = ATG_E_Box_CIS: Attagene CIS-FACTORIAL HepG2 Assay for human Enhancer Box (E-box) (AID 2282936; active = hit-call score of the fitted dose curve at least 0.9, where 1 is the maximum; inactive = score below 0.9); settings: HepG2 E-box cis-reporter transcription, actives raise or lower the signal
Method in brief: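 Endogenous transcription factor activity was sensed in human HepG2 liver cells through transfected cis-promoter reporter units. After 24 h of dosing, total RNA was reverse-transcribed and reporter cDNA resolved by capillary electrophoresis.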

[8] = ATG_M_61_CIS: Attagene CIS-FACTORIAL HepG2 Assay for M61 Transcription Factor (Internal Marker) (AID 2282937; active = hit-call score of the fitted dose curve at least 0.9, where 1 is the maximum; inactive = score below 0.9); settings: HepG2 Attagene CIS-FACTORIAL M61 internal marker reporter; actives raise or lower the signal
Method in brief: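 HepG2 cells transiently transfected with multiplexed cis-promoter reporter units reporting endogenous transcription factor activity, measured 24 h after dosing. Reporter mRNA quantified by RT-PCR and capillary electrophoresis; bidirectional fit against DMSO baseline.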

[9] = ATG_EGR_CIS: Attagene CIS-FACTORIAL HepG2 Assay for human Early Growth Response 1 (EGR1) (AID 2282938; active = hit-call score of the fitted dose curve at least 0.9, where 1 is the maximum; inactive = score below 0.9); settings: HepG2 Attagene CIS-FACTORIAL EGR reporter mRNA; actives raise or lower the signal
Method in brief: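 HepG2 cells transiently transfected with cis-element-driven multiplexed reporter units, dosed for 24 h. EGR1-element reporter mRNA quantified by RT-PCR, 6-FAM labelling, HpaI digestion and capillary electrophoresis; bidirectional fit versus DMSO.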

[10] = ATG_M_19_CIS: Attagene CIS-FACTORIAL HepG2 Assay for M19 Transcription Factor (Internal Marker) (AID 2282939; active = hit-call score of the fitted dose curve at least 0.9, where 1 is the maximum; inactive = score below 0.9); settings: HepG2 Attagene CIS-FACTORIAL M19 internal marker reporter; actives raise or lower the signal
Method in brief: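 HepG2 cells transiently transfected with cis-regulated multiple reporter transcription units were dosed for 24 h; reporter mRNA was quantified by RT-PCR, 6-FAM primer-extension labelling, HpaI digestion and capillary electrophoresis, with bidirectional fitting against DMSO baseline.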

[11] = ATG_FoxO_CIS: Attagene CIS-FACTORIAL HepG2 Assay for human Forkhead box O (FoxO) (AID 2282943; active = hit-call score of the fitted dose curve at least 0.9, where 1 is the maximum; inactive = score below 0.9); settings: HepG2 Attagene cis-reporter, FoxO element, mRNA; actives raise or lower the signal
Method in brief: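 24 h chemical exposure, HepG2 with transient cis-MRTU transfection. RNA extraction, oligo(dT) RT, reporter-specific PCR, primer-extension labelling, HpaI digestion, CE fragment analysis; bidirectional fit, DMSO baseline.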

[12] = biological target: Cellular tumor antigen p53 (Homo sapiens) (UniProt P04637); experiment: TOX21_p53_BLA_p2_ratio: Tox21 HCT-116 p53 Agonism Beta-lactamase Assay, Ratio, Phase 2 (AID 2283592)
Chain of Cellular tumor antigen p53 (Homo sapiens) (P04637 whole entry, looked up): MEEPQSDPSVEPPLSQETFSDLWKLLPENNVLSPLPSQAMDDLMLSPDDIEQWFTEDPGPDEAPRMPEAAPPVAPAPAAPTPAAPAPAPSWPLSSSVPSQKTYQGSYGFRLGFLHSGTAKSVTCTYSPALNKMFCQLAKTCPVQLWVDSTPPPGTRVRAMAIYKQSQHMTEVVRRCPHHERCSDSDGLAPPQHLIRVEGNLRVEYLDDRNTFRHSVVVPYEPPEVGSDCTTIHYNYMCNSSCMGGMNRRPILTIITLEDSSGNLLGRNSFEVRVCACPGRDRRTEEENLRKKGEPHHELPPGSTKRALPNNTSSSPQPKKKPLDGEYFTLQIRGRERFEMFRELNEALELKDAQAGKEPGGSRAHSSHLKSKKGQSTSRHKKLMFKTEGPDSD
Method in brief: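 Plated HCT116 p53-bla cells (4000/well) received compound after 5 h, then 16 h at 37C/5% CO2. CCF4-AM added, 2 h RT. Ratio of 460 to 530 nm emission taken as the p53 reporter signal.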

[13] = TOX21_p53_BLA_p3_viability: Viability Assessment in the Tox21 HCT-116 p53 Agonism Beta-lactamase Assay, Phase 3 (AID 2283593);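 note: cells exposed to compound for 16 h before reading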
Method in brief: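 HCT-116 cells (4000/well) rested 5 h at 37C, then got DMSO compounds by pin tool (217-fold dilution) for 16 h at 37C, 5% CO2. After the bla read, CellTiter-Glo was added and luminescence read at 30 min, room temperature.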

[14] = biological target: Cellular tumor antigen p53 (Homo sapiens) (UniProt P04637); experiment: TOX21_p53_BLA_p5_ratio: Tox21 HCT-116 p53 Agonism Beta-lactamase Assay, Ratio, Phase 5 (AID 2283599)
Method in brief: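 HCT-116 cells carrying a p53-inducible beta-lactamase reporter were seeded at 4000 cells/well and dosed after 5 h with compound in DMSO (217-fold dilution). After 16 h at 37C, CCF4-AM substrate was added for 2 h, and the 460/530 nm emission ratio was scored as gain-of-signal versus DMSO.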

[15] = TOX21_p53_BLA_p5_viability: Viability Assessment in the Tox21 HCT-116 p53 Agonism Beta-lactamase Assay, Phase 5 (AID 2283600)
Method in brief: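 Workflow: seed 4000 cells per well, wait 5 h, add compounds (DMSO, 217-fold dilution), incubate 16 h, load CCF4-AM 2 h, add CellTiter-Glo, read luminescence after 30 min.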

[16] = biological target: Estrogen receptor (Homo sapiens) (UniProt P03372); experiment: NVS_NR_hER: NovaScreen (NVS) Nuclear Receptor Binding Assay for human Estrogen Receptor (ER) (AID 2283348)
Chain of Estrogen receptor (Homo sapiens) (P03372 whole entry, looked up): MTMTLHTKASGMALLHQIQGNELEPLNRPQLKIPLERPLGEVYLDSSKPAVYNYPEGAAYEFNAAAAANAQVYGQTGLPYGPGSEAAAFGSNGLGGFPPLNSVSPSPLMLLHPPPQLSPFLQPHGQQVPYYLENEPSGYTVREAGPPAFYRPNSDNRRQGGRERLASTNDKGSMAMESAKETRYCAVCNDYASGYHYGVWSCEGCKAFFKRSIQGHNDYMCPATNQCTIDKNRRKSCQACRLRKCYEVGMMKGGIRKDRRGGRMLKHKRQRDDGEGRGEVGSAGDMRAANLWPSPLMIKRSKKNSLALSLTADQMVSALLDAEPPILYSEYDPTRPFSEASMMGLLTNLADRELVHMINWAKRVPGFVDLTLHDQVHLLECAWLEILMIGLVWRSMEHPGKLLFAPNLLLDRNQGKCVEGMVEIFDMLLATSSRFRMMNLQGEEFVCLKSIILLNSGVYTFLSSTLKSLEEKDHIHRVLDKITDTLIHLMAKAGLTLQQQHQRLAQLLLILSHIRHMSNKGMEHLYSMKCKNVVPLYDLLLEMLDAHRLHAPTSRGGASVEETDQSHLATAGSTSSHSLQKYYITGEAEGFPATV
Method in brief: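 Radiodetection of ligand displacement in a lysate-based, cell-free format using MCF7 extracts, read at 18 hours. Duplicate 25 uM primary testing, then concentration series for actives.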

[17] = TOX21_p53_BLA_p2_viability: Viability Assessment in the Tox21 HCT-116 p53 Agonism Beta-lactamase Assay, Phase 2 (AID 2283591);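 note: compound exposure lasted 16 h at 37 °C; actives lower the ATP signal meaning cytotoxicity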
Method in brief: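 HCT-116 p53-bla cells (4000/well) rested 5 h at 37C, then received compounds in DMSO (217-fold dilution) for 16 h at 37C, 5% CO2. After the CCF4 read, CellTiter-Glo was added; ATP luminescence was read after 30 min at room temperature.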

[18] = biological target: Cellular tumor antigen p53 (Homo sapiens) (UniProt P04637); experiment: TOX21_p53_BLA_p3_ratio: Tox21 HCT-116 p53 Agonism Beta-lactamase Assay, Ratio, Phase 3 (AID 2283596)
Method in brief: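 Cells were seeded at 4000/well, rested 5 h at 37C, then dosed with DMSO compound solutions (217-fold dilution) for 16 h. CCF4-AM substrate was loaded for 2 h at room temperature, and the 460/530 nm emission ratio was fitted for gain of signal versus DMSO.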

[19] = TOX21_p53_BLA_p4_viability: Viability Assessment in the Tox21 HCT-116 p53 Agonism Beta-lactamase Assay, Phase 4 (AID 2283597);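 note: hits lower the luminescence signal meaning cytotoxicity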
Method in brief: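 Readout: ATP luminescence (CellTiter-Glo), measured 30 min after reagent addition at RT. The reagent followed a 2 h CCF4-AM incubation, and the cells had been exposed to compound for 16 h at 37C.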

[20] = biological target: Cellular tumor antigen p53 (Homo sapiens) (UniProt P04637); experiment: TOX21_p53_BLA_p4_ratio: Tox21 HCT-116 p53 Agonism Beta-lactamase Assay, Ratio, Phase 4 (AID 2283601)
Method in brief: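 HCT116 cells carrying an inducible beta-lactamase reporter were plated at 4000 cells/well, rested 5 h, then exposed to compounds in DMSO (217-fold dilution) for 16 h at 37C. CCF4-AM substrate was loaded 2 h at room temperature; 460/530 nm emission ratio scored gain-of-signal versus DMSO.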

## COC(=O)/C=C\C(=O)OC
[1]
  outcome: inactive
[2]
  outcome: inactive
[3]
  outcome: inactive
[4]
  outcome: inactive
[5]
  outcome: inactive
[6]
  outcome: inactive
[7]
  outcome: inactive
[8]
  outcome: inactive
[9]
  AC50: 83.1 µM (active)
[10]
  outcome: inactive
[11]
  outcome: inactive
[12]
  outcome: inactive
[13]
  outcome: inactive
[14]
  outcome: inactive
[15]
  outcome: inactive

## CC(=O)CC(=O)OC(C)(C)C
[16]
  outcome: inactive
[17]
  outcome: inactive
[12]
  outcome: inactive
[13]
  outcome: inactive
[18]
  outcome: inactive
[19]
  outcome: inactive
[14]
  outcome: inactive
[20]
  outcome: inactive

## C=CN1CCCCCC1=O
[1]
  outcome: inactive
[2]
  outcome: inactive
[3]
  outcome: inactive
[4]
  outcome: inactive
[5]
  outcome: inactive
[6]
  outcome: inactive
[7]
  outcome: inactive
[8]
  outcome: inactive
[9]
  outcome: inactive
[10]
  outcome: inactive
[11]
  outcome: inactive
[17]
  outcome: inactive
[12]
  outcome: inactive
[13]
  outcome: inactive
[18]
  outcome: inactive
[14]
  outcome: inactive
[20]
  outcome: inactive

## O=[N+]([O-])c1ccc(ON=Cc2cc(Br)c(O)c(Br)c2)c([N+](=O)[O-])c1
[16]
  outcome: inactive
[17]
  outcome: inactive
[12]
  AC50: 79 µM (active)
[13]
  AC50: 34.4 µM (active)
[18]
  AC50: 8.26 µM (active)
[19]
  outcome: inactive
[14]
  AC50: 13.8 µM (active)
[15]
  outcome: inactive
[20]
  AC50: 75.9 µM (active)
